# The list is not random: actives were taken first. Their share in the collection is about 7.3%.
# SMN2 splice up – qHTS Assay for Enhancers of SMN2 Splice Variant Expression; HEK293 SMN2-luciferase splicing reporter, luminescence, 30-36 h; 210,000 tested, 2.8% active; Potency, µM (doses to about 46.1 µM), for the others: at the top dose activity change, positive = activation, actives largely listed as activators; also: % of control where 0% means no effect; nearly all actives have a fitted effect of over 55% in size
#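 HEK293 cells carry an SMN2 minigene-luciferase reporter in which exon 7 inclusion puts luciferase in frame. Cells were seeded at 2000 cells/well, attached for 10-12 hours, then exposed to compounds for 30-36 hours at 37C before ONE-Glo luminescence.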
# NPC1 promoter act – qHTS Assay for NPC1 Promoter Activators; Huh7 NPC1 promoter luciferase reporter, 24 h; Potency, µM (series often up to 9.22 µM), for the others: top-dose activation, usual class: activators; 320,000 tested, 2.4% active; AID 485313, 2010; also: % of control where 0% means no effect; nearly all actives have a fitted effect of over 60% in size
#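 Huh7 reporter cells (NPC1 promoter driving luciferase) are dosed with compound for 24 h at 37 °C, 5% CO2; luciferase detection reagent is then added and luminescence measured after 10 min at ambient temperature.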
# Luc counter – Counterscreen for Luciferase (Kinase-Glo TM) Inhibition; Luciferin 4-monooxygenase (Photuris pensylvanica), Q27757; Potency, µM (series often up to 38.3 µM), for the others: at the highest dose activity change, negative = inhibition, actives largely listed as inhibitors; 200,000 tested, 0.28% active; Kinase-Glo luciferase, ATP luminescence, 8 min; also: % is scaled to controls: 0 for no effect and ±100 for the full control effect; nearly all actives have a fitted effect of over 60% in size
#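 Recombinant Kinase-Glo luciferase, 10 uM ATP (linear range), luciferin; imidazole pH 7.2 / KCl / MgCl2 / Tween / BSA buffer; 8 min RT; luminescence.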
# FLuc modulator – qHTS profiling assay for firefly luciferase inhibitor/activator using purifed enzyme and Km concentrations of substrates (counterscreen for miR-21 project). 360,000 tested, 6.9% active. Potency, µM (series often up to 57.5 µM), without a hit: top-dose activity change, negative = inhibition, actives largely listed as inhibitors. purified FLuc, Km substrates, luminescence inhibition. Luciferin 4-monooxygenase (Photinus pyralis), P08659;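 also: plate controls were vehicle for no effect and reference inhibitor for full effect; nearly all actives have a fitted effect of over 55% in size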
# Target sequence (P08659 whole entry, looked up): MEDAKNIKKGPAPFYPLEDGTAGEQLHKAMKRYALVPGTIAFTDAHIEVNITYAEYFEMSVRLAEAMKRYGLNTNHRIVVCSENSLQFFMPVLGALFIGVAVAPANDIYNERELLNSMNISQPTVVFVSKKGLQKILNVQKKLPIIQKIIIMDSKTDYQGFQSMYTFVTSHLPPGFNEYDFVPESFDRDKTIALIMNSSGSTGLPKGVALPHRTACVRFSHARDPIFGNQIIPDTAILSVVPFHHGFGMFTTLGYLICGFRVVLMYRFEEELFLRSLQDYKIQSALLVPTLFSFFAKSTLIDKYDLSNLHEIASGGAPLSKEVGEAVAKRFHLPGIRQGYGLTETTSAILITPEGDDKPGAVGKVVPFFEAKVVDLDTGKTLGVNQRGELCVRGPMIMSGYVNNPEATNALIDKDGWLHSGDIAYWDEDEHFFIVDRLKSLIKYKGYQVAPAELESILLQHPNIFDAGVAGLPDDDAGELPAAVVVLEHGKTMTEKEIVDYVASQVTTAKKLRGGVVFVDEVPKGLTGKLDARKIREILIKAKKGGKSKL
#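 Purified P. pyralis luciferase, 10 nM final, with Km-level 10 uM D-luciferin and 10 uM ATP in 50 mM Tris acetate pH 7.5, 10 mM Mg acetate, 0.01% Tween-20, 0.05% BSA; 6-point qHTS titration about 60 µM downward; luminescence read.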
# Rab9 prom act – qHTS Assay for Rab9 Promoter Activators; AID 485297, 2010; Potency, µM (highest dose often 9.22 µM), inactives show top-dose activation, negative = inhibition, usual class: activators; 320,000 tested, 2.8% active; Huh7 Rab9 promoter-luciferase reporter, luminescence, 24 h; also: % of control where 0% means no effect; nearly all actives have a fitted effect of over 60% in size
#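 Cells were plated at 1500 per well in reduced-serum medium with 10% FBS and left 2 h. Compound in DMSO was then added for 24 h at 37 °C. Reporter signal was read by luminescence after 10 min with luciferase detection reagent.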
# Starred values were filed as active, the others as inactive; ? = inconclusive; . = no result shown; [ ] = remark or other dose. Calls follow the shape of the dose curve; as a rule, active = well fitted curve in the direction sought with a large enough effect; inconclusive = small, poorly fitted or top-dose-only effect, or another doubt; inactive = no such curve, though single readings can be large; an effect the other way counts as inactive or inconclusive. Potency is read from the fitted curve at half-maximal effect.
SMILES,SMN2 splice up,NPC1 promoter act,Luc counter,FLuc modulator,Rab9 prom act
COc1ccc(-n2ncc3c(NCc4cccnc4)ncnc32)cc1,.,1.3µM*,.,6.7µM*,1µM*
CCOC(=O)C1CCC(CN(Cc2cccc(Br)c2)S(=O)(=O)c2ccc(Cl)cc2)CC1 (stereo not drawn),.,.,.,0%,.
O=C(Cc1ccc(Cl)cc1)Nc1ccccc1C(=O)Nc1ccc(C(=O)O)cc1,-6%,-6%,2%,-20%,0%
CCCCN(c1ccccc1)c1ncnc2c1cnn2C,-6%[9.22 µM],.,-2%[7.66 µM],.,.
N#CCCCS(=O)(=O)c1nnnn1C1CCCCC1,12%,.,1%,.,.
Cc1ccc(C)c(Cn2c(=O)n(-c3ccccc3)c(=O)c3c4c(sc32)CCCC4)c1,0%,.,.,-3%,.
O=[N+]([O-])CC(=Nc1ccc(F)cc1)N/N=C\c1oc(O)c2ccccc12,.,?,.,15µM*,30%
COC(=O)c1ccc(NC(=S)Nc2ccccc2)cc1,-40%,16%,0%,?,16%
COc1c(C(=O)Nc2ccc(Cc3ccncc3)cc2)ccc2ccccc12,-54%,4%,2%,19µM*,-4%
COc1cccc(/C=N/n2c(N)nc3ccccc32)c1OC,?,?,-2%,12µM*,?
Cc1nn(-c2ccccc2)c(/N=C/c2ccccc2O)c1-c1ccccc1,11µM*,2.2µM*,-6%,-15%,2.8µM*
Oc1ccc(N=Nc2n[nH]c(-c3ccc(Br)cc3)n2)cc1,16µM*,12%,1%,7.6µM*,-9%
Cc1nccc2[nH]c(=O)c(C(=O)NC3CCCCC3C)cc12 (stereo not drawn),13µM*,-1%,5%,1%,13%
COC(=O)c1sccc1NC(=O)Nc1ccc(Cl)c(Cl)c1,13µM*,-2%,-23%,?,-3%
COc1ccc(-n2c(CC3C(=O)N(C)c4ccc(C)cc43)nc3ccccc3c2=O)cc1 (stereo not drawn),4%,.,.,-3%,.
O=C(O)c1cn(-c2ccccc2)c(=O)c2ccccc12,3%,-2%,1%,5%,3%
COc1cccc(NC(=O)CSC2=Nc3ccccc3C3=NC(CC(=O)NCc4ccc5c(c4)OCO5)C(=O)N23)c1 (stereo not drawn),.,.,.,-2%,.
CCCNC(=O)C1CCC(Cn2c(=O)c3sccc3n(Cc3cccc(OC)c3)c2=O)CC1 (stereo not drawn),.,.,.,1%,.
Nc1ccc2c(c1)nnn2-c1ccccc1,.,?,.,?,25%
CCOc1ccc(C2c3c(oc4ccccc4c3=O)C(=O)N2Cc2ccc3c(c2)OCO3)cc1 (stereo not drawn),12%,.,.,0%,.
Nc1ccc2nn(-c3ccccc3)nc2c1,.,1.6µM*,-6%,3.8µM*,1.6µM*
O=C(Nc1nccs1)c1ccc(Br)o1,11µM*,25%,-14%,?,?
Cc1cccc(C(=O)Nc2nnc(-c3ccc(C(C)(C)C)cc3)s2)c1,1%,16%,-5%,11µM*,10%
COc1cc(NC2c3ccccc3C(=O)N2c2ccc(C)cn2)cc(OC)c1OC (stereo not drawn),11µM*,?,-16%,?,?
CC(=O)c1ccc(NC(=O)c2ccc(NC(=O)c3ccco3)cc2)cc1,.,2%,.,-5%,0%
Cc1cc(C(=O)COC(=O)COc2ccccc2C#N)c(C)n1CC1CCCO1 (stereo not drawn),.,-3%,.,3µM*,1%
O=C(CN1C(=O)C2(SCC(=O)N2c2cccc(F)c2)c2ccccc21)NCCc1ccccc1 (stereo not drawn),.,.,.,0%,.
COc1ccc(OC)c(N=c2oc3cc(O)ccc3cc2C(N)=O)c1,-27%,-1%,?,21µM*,16%
CCn1c(SCc2ccccc2Cl)nc2ccccc21,?,27%,0%,12µM*,20%
COCc1cc(C)nc2sc(C(=O)Nc3ccccc3OC)c(N)c12,.,-7%,.,17µM*,-1%
